Records with an inconclusive call do not appear. Activity calls are given as the source filed them. Rule for the calls, unless noted: active = hit-call score of the fitted dose curve at least 0.9, where 1 is the maximum; inactive = score below 0.9.
Columns and labels:
[1] = TAMU_PeakParms_SingleDonor1434_QT: Texas A&M University (TAMU) 1.5-hr Human Induced Pluripotent Stem Cell (iPSC)-derived Cardiomyocytes Calcium (Ca+2) Flux Assay for Cardiotoxicity: QT (decay-rise ratio) (AID 2284235; active = hit-call score of the fitted dose curve at least 0.9, where 1 is the maximum)
Method in brief: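 Decay/rise ratio of calcium-flux fluorescence scored after 90 min exposure (37C) of donor 1434 iPSC cardiomyocytes to 0.2–100 uM (0.5% DMSO). Beat-cessation and severe-notch points removed; POD is EC05, a 5% rise over DMSO.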

[2] = CCTE_Mundy_HCI_Cortical_NOG_BPCount: CCTE's Neurite Outgrowth Assay in rat cortical cells for Branch Point Count, Mundy Lab (AID 2284237);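 for AC50: branch points counted about two days after chemical exposure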
Method in brief: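 Measured 50.33 h after dosing, this morphology endpoint uses rat primary cortical cultures labelled for betaIII-tubulin. Branch points are quantified by high-content imaging, with DMSO as negative control and baseline.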

[3] = CCTE_Mundy_HCI_hNP1_Casp3_7: CCTE's Caspase-Glo 3/7 Assay in human neuroprogenitor cells for Apoptosis, Mundy Lab (AID 2284240)
Method in brief: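 Neuroepithelial-lineage stem cells from WA09 embryonic cells were treated with chemicals after 40–44 h of culture. Twenty-four hours later, caspase-3/7 activation was detected luminescently after a 30 min room-temperature reagent step, with DMSO as baseline.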

[4] = CCTE_Mundy_HCI_hNP1_CellTiter: CCTE's Cell Titer-Glo 2 Assay in human neuroprogenitor cells for Viability, Mundy Lab (AID 2284241; active = hit-call score of the fitted dose curve at least 0.9, where 1 is the maximum)
Method in brief: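 Measures ATP content in human neural progenitors derived from WA09 embryonic cells. Read-out at 26.5 hours after dosing, with DMSO serving as the negative control and baseline.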

[5] = CCTE_Mundy_HCI_Cortical_Synap_Neur_Matur_NeuronCount: CCTE's Synaptogenesis and Neurite Maturation Assay in rat cortical cells for Neuron Count, Mundy Lab (AID 2284242; active = hit-call score of the fitted dose curve at least 0.9, where 1 is the maximum)
Description: CCTE_Mundy_HCI_Cortical_Synap&Neurite_Matur is a multiplexed, cell-based-readout assay that uses rat primary cortical cells with measurements taken at 288.33 hours after chemical dosing in a microplate: 96-well plate.CCTE_Mundy_HCI_Cortical_Synap_Neur_Matur_NeuronCount is one of eight components of the CCTE_Mundy_HCI_Cortical_Synap&Neurite_Matur assay. It measures cell viability related to number of neurons using High Content Imaging of fluorescently labelled markers.[…] Using a type of morphology reporter, loss -of-signal activity can be used to understand developmental effects.
Cells are plated onto 96 well plates and allowed 2 hr for attachment to the substrate. At days in vitro (DIV) 5, Cytosine Arabinoside (AraC) is added to arrest glial cell growth. Chemicals are dosed and a media change is performed at DIV 7 of differentiation and is continued through DIV 12 when the experiment is terminated. Cells are fixed with […] and Hoechst Dye. Cells are stained using Millipore Mouse anti-MAP2MAB3418 (1:800) and Millipore Rabbit anti-Synaptophysinsc-1750 (1:250) primary antibodies and Alexa Fluor-488 goat anti-mouse and AlexaFluor-546 goat anti-rabbit secondary antibodies to label neuronal cell nuclei, synapses and neurites. A Cellomics ArrayScan VTi HCS Reader is used for automated image acquisition and analysis of neurite outgrowth.

[6] = read-out: Tumor necrosis factor (Homo sapiens) (UniProt P01375); experiment: BSK_BT_xTNFa: BioMAP Diversity Plus: BT Assay for Tumor necrosis factor alpha (TNF-alpha) Biomarker Activity (AID 2284230); details: primary human B cells with PBMC
Method in brief: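 Endpoint derived in the positive direction versus DMSO vehicle. Cells: B cells together with PBMC, exposed 24 h before TNF-alpha in the medium was read on the Luminex xMAP platform.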

[7] = read-out: Vascular cell adhesion molecule 1 (VCAM1), VCAM1 (gene 7412); experiment: BSK_MyoF_VCAM1: BioMAP Diversity Plus: MyoF Assay for Vascular cell adhesion molecule 1 (VCAM1) Biomarker Activity (AID 2284231); details: primary human lung fibroblasts
Method in brief: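 VCAM-1 levels, lung fibroblasts, ELISA, 24 h exposure, increase scored relative to DMSO.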

[8] = read-out: Collagen I, COL1A1 (gene 1277); experiment: BSK_MyoF_CollagenI: BioMAP Diversity Plus: MyoF Assay for Collagen I Biomarker Activity (AID 2284238); details: primary human lung fibroblasts
Method in brief: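 Measured by ELISA: Collagen I from human lung fibroblasts 24 h after compound addition, analysed for signal gain with DMSO as baseline; overt toxicity read from SRB staining of parallel cultures at the same time.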

[9] = read-out: Collagen III, COL3A1 (gene 1281); experiment: BSK_MyoF_CollagenIII: BioMAP Diversity Plus: MyoF Assay for Collagen III Biomarker Activity (AID 2284239); details: primary human lung fibroblasts
Method in brief: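 Multiplexed cell assay in lung fibroblasts, harvested at 24 h post-dose. Collagen III detected by ELISA, with positive-direction fitting relative to DMSO vehicle.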

[10] = TAMU_HCS_1.5hr_SingleDonor1434_Cytotoxicity: Cytotoxicity Assessment using High-content Screening (HCS) Fluorescent Imaging for the Texas A&M University (TAMU) 1.5-hr Human Induced Pluripotent Stem Cell (iPSC)-derived Cardiotoxicity Assay (AID 2284234; active = hit-call score of the fitted dose curve at least 0.9, where 1 is the maximum)
Method in brief: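 Nuclear counts from Hoechst 33342 imaging define cytotoxicity here, with EC10 (10% cell-count loss relative to DMSO) as point of departure. iPSC cardiomyocytes received 0.2-100 uM test chemical in 0.5% DMSO for 1.5 h at 37 C.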

Sequence of Tumor necrosis factor (Homo sapiens) (P01375 whole entry, looked up): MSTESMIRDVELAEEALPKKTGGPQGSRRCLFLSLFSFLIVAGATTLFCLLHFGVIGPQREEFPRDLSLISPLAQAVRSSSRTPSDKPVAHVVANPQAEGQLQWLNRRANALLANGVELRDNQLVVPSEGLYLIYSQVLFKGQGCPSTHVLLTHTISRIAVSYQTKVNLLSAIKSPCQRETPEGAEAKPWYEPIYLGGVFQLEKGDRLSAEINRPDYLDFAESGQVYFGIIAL

NC(=O)NO
outcome [1]: inactive
outcome [2]: inactive
outcome [3]: inactive
outcome [4]: inactive
outcome [5]: inactive

Cn1cnc([N+](=O)[O-])c1Sc1ncnc2nc[nH]c12
AC50 [6]: 12.6 µM (active)
outcome [7]: inactive
outcome [8]: inactive
outcome [9]: inactive

O=P(OC(CCl)CCl)(OC(CCl)CCl)OC(CCl)CCl
AC50 [2]: 20.8 µM (active)
outcome [3]: inactive
outcome [5]: inactive

CCCCCCc1ccc(O)cc1O
AC50 [10]: 50 µM (active)
outcome [1]: inactive

Cn1c(=O)c2c(ncn2C)n(C)c1=O
outcome [2]: inactive
outcome [3]: inactive
outcome [4]: inactive
outcome [5]: inactive

O=C1CCC(N2C(=O)c3ccccc3C2=O)C(=O)N1 (stereo unspecified)
outcome [2]: inactive
outcome [3]: inactive
outcome [4]: inactive
outcome [5]: inactive

CC[C@H]1OC(=O)[C@H](C)[C@@H](O[C@H]2C[C@@](C)(OC)[C@@H](O)[C@H](C)O2)[C@H](C)[C@@H](O[C@@H]2O[C@H](C)C[C@H](N(C)C)[C@H]2O)[C@](C)(O)C[C@@H](C)C(=O)[C@H](C)[C@@H](O)[C@]1(C)O
outcome [2]: inactive
outcome [3]: inactive
outcome [4]: inactive
outcome [5]: inactive
